This is part of a sample that, as a whole, favours compounds with a hit. Of some 79,000 tested, about 15% had one in any assay. Rule as the data show it: active = growth inhibition above about 70%; inactive = the rest.
Assays:
[1] = NCI Yeast Anticancer Drug Screen. Data for the rad50 strain (AID 155);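 also: 0% = growth of vehicle-only cultures of the same strain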; details: S. cerevisiae rad50 strain growth inhibition; at 50.0 µM; active compounds read high
Method in brief: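 A DNA repair-deficient yeast mutant serves as the test organism; compound-induced growth inhibition is calculated against vehicle-treated cells.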

[2] = NCI Yeast Anticancer Drug Screen. Data for the mec2-1 strain (AID 157); details: S. cerevisiae mec2-1 strain, at 50.0 µM, active compounds read high
Method in brief: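 Vehicle-treated cultures served as reference for growth inhibition of compound-exposed mec2-1 yeast.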

[3] = NCI Yeast Anticancer Drug Screen. Data for the sgs1 mgt1 strain (AID 161);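 also: 0% = growth of cultures given vehicle only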; details: S. cerevisiae sgs1 mgt1 strain, at 50.0 µM, active compounds read high
Method in brief: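 Genetically altered yeast, compound exposure, growth inhibition relative to vehicle.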

[4] = NCI Yeast Anticancer Drug Screen. Data for the cln2 rad14 strain (AID 165);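 also: 0% = growth equal to vehicle treated cultures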; details: S. cerevisiae cln2 rad14 strain, at 50.0 µM, active compounds read high
Method in brief: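 Each compound was tested on cln2 rad14 yeast. Inhibition of growth was calculated against vehicle-exposed controls.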

[5] = NCI Yeast Anticancer Drug Screen. Data for the bub3 strain (AID 167); details: S. cerevisiae bub3 mutant strain, at 50.0 µM, active compounds read high
Method in brief: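 Inhibition values come from growth of compound-treated mutant yeast normalised to vehicle-treated controls.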

[6] = NCI Yeast Anticancer Drug Screen. Data for the mlh1 rad18 strain (AID 175); details: S. cerevisiae mlh1 rad18 strain growth inhibition; at 50.0 µM; active compounds read high
Method in brief: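 Vehicle-treated cultures served as the reference for growth inhibition in a yeast strain carrying DNA damage repair alterations exposed to each compound.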

Measured: growth inhibition

CCCCCCP(=O)(CCCC)CCCC
inactive: [1] 38.1% | [2] 11.9% | [3] 41.2% | [4] -20.9% | [5] -12% | [6] -0.2%

O=C(O)c1ccccc1SC1OC(=O)c2ccccc21 (stereo not drawn)
inactive: [1] -0.45% | [2] -8.75% | [3] 2.35% | [4] -58.7% | [5] 2.75% | [6] -1.45%

CCCCCCCCCCCCS(=O)(=O)CCC(=O)c1ccco1
inactive: [1] 29.4% | [2] 20.1% | [3] -6.8% | [4] 9.3% | [5] 6.55% | [6] 7.6%

CC(=O)c1cccc2ccccc12
inactive: [1] -7.8% | [2] 5.55% | [3] 3.65% | [4] -9.1% | [5] -11.1% | [6] -5.95%

COc1ccc(NC(=O)Oc2cccc(NC(C)=O)c2)c(OC)c1
inactive: [1] 13.8% | [2] 8.7% | [3] 10.1% | [4] 4.35% | [5] 12.4% | [6] 8.65%

CCCCCCCCCCCCCCCCCC#N
inactive: [1] 36.7% | [2] 20.6% | [3] -2.9% | [4] -52.1% | [5] 5.5% | [6] 39.9%

Clc1nnc(-c2ccccc2)s1
inactive: [1] 2.3% | [2] 2.85% | [3] 19.9% | [4] 7.85% | [5] 8.2% | [6] 9.5%

Cn1c(=O)c2sc3cc4c(cc3c2c2ccccc21)sc1c(=O)n(C)c2ccccc2c14
inactive: [1] 23.2% | [2] -8.1% | [3] 22.9% | [4] 3.85% | [5] 23.2% | [6] 24.9%

O=C1NC(=O)c2ccc(S)c3cccc1c23
inactive: [1] 0.5% | [2] 0% | [3] -2.35% | [4] -41.1% | [5] 3.35% | [6] -8.05%

CNCc1ccccc1[N+](=O)[O-]
inactive: [1] 6.75% | [2] -3.95% | [3] -3.9% | [4] -9.95% | [5] 3.7% | [6] -0.3%

O=C(/C=C/c1ccc(F)c(F)c1)OCCc1ccccc1
inactive: [1] 28.1% | [2] 29% | [3] 32.7% | [4] 28.9% | [5] 40.9% | [6] 27.2%

COC1=NCc2ccccc2-c2ccccc21
inactive: [1] -16.1% | [2] -21.2% | [3] -17.9% | [4] 8.55% | [5] 27.5% | [6] -28.9%

CCOC(=O)CNCc1ccc(Cl)c(Cl)c1
inactive: [1] 16.1% | [2] 4.15% | [3] 28.2% | [4] -15.6% | [5] 26.9% | [6] 21.9%

OCC1NCCCC1O (stereo not drawn)
inactive: [1] -17.5% | [2] -25.6% | [3] -22.9% | [4] -8.55% | [5] -18.1% | [6] -10%

CCC(C(=O)c1ccccc1)C1(C(=O)OC)NC(=S)NC(=O)C1C#N (stereo not drawn)
inactive: [1] 3.25% | [2] -2.85% | [3] -2.55% | [4] -17.9% | [5] -8.05% | [6] 4%

CC1=C(C)C(=O)C=CC1=O
inactive: [1] 19.9% | [2] 6.3% | [3] 5.3% | [4] -1% | [5] 3.95% | [6] 12%

c1ccc(CCC2OCC(c3ccccc3)O2)cc1 (stereo not drawn)
inactive: [1] -21.9% | [2] 18.6% | [3] -3.2% | [4] -35.9% | [5] 58.8% | [6] -2.05%

CC(O)CNc1ncnc2ccccc12 (stereo not drawn)
inactive: [1] -13.5% | [2] -12.2% | [3] -3.15% | [4] -5.1% | [5] 9.15% | [6] 4.05%

OC1(c2ccc(F)cc2)CCNCC1
inactive: [1] 21.5% | [2] -7.55% | [3] 33.9% | [4] 20.4% | [5] 19% | [6] 7.2%

O=C1c2ccccc2C(=O)N1CNc1ccccc1S
inactive: [1] 13.2% | [2] 5.1% | [3] 19.6% | [4] 28.4% | [5] 22.1% | [6] -8%

CC1CN=C(N(C(=O)Nc2ccc(Cl)c(Cl)c2)c2ccccc2)S1 (stereo not drawn)
inactive: [1] -47.3% | [2] 3.6% | [3] -5.7% | [4] 23.8% | [5] -2.55% | [6] -3.3%

O=C(NC(=S)Nc1ccc(S(=O)(=O)c2ccc(NC(=S)NC(=O)c3ccccc3)cc2)cc1)c1ccccc1
inactive: [1] -28.5% | [2] -32.6% | [3] -7.8% | [4] 8.75% | [5] -32.1% | [6] -12.6%

c1ccc2c(c1)C(=C1c3ccccc3-c3ccccc31)c1ccccc1-2
inactive: [1] -6.4% | [2] -18.1% | [3] -0.3% | [4] -34.8% | [5] 6.85% | [6] -2.1%

S=C(S)NCCCn1ccnc1
inactive: [1] -11.8% | [2] 23.8% | [3] -14.8% | [4] -15.9% | [5] -30.7% | [6] -0.8%

NNC(=O)c1nc[nH]c1C(=O)NN
inactive: [1] 2.95% | [2] -2.6% | [3] 21.5% | [4] -14.3% | [5] -7.6% | [6] 32%

COC(OC)(c1ccccc1)c1ccccc1
inactive: [1] -33% | [2] -27.4% | [3] -33% | [4] -11.1% | [5] -40.6% | [6] -18.6%

COc1ccc2c(ccc3[nH]c4c(C)cnc(NCCCN(C)C)c4c32)c1
inactive: [1] -16.6% | [2] -7.6% | [3] -2.7% | [4] -3.55% | [5] 4.05% | [6] -7.85%

CC1=C(c2ccc(C)cc2)NC(=S)C(C)C(c2ccc(C)cc2)=N1 (stereo not drawn)
inactive: [1] -11.2% | [2] -24.6% | [3] 15.3% | [4] 8.15% | [5] 0.95% | [6] 19.8%

Cc1cn(C2CC(O)C(CO)O2)c(=O)nc1NCc1cccs1 (stereo not drawn)
inactive: [1] 0.8% | [2] 2% | [3] -8.55% | [4] -9.15% | [5] -4.55% | [6] 2.95%

CCOC(=O)/C=C(/C)N
inactive: [1] -19.1% | [2] -7.25% | [3] -14.2% | [4] 8.45% | [5] 1.85% | [6] -0.75%

CC1C2CC(C(S(=O)(=O)O)C2=O)C1(C)C (stereo not drawn)
inactive: [1] 9.25% | [2] -7% | [3] -32.5% | [4] 6.45% | [5] -36.8% | [6] -29.3%

O=C(O)c1cc(C(=O)O)nc(C(=O)O)c1
inactive: [1] -23.9% | [2] -12.1% | [3] -16.1% | [4] -29.9% | [5] 5.7% | [6] -0.6%

OC1(c2ccc(-c3ccc(-c4ccc(C5(O)C(c6ccccc6)=C(c6ccccc6)C(c6ccccc6)=C5c5ccccc5)cc4)cc3)cc2)C(c2ccccc2)=C(c2ccccc2)C(c2ccccc2)=C1c1ccccc1
inactive: [1] 1.05% | [2] 4.4% | [3] 6.8% | [4] -3.9% | [5] -1.8% | [6] 2%

CCN(/N=C1\CC2C=CCN(C2)C(=O)Cc2c1[nH]c1ccccc21)S(=O)(=O)c1ccc(C)cc1 (stereo not drawn)
inactive: [1] 30.9% | [2] 12.1% | [3] 39.2% | [4] 23.6% | [5] 20.5% | [6] 19.4%

O=C(O)c1cc(=O)[nH]c(SCc2ccc(Cl)cc2Cl)n1
inactive: [1] -14.4% | [2] 14.5% | [3] -7.05% | [4] -10.2% | [5] 9.6% | [6] -1.35%

O=C(CCC(=O)Nc1ccc(Cl)c(Cl)c1)CC(=O)c1ccc(F)cc1
inactive: [1] -17.4% | [2] -9.4% | [3] 14.4% | [4] 4.3% | [5] 19.1% | [6] -1.65%

Cn1nc2c(c1-c1cccnc1)CCCc1ccccc1-2
inactive: [1] 10.1% | [2] 24.6% | [3] 13.7% | [4] -15.4% | [5] 69.3% | [6] 28.9%

Cc1nc2ccccc2c(=O)n1-c1ccc(-c2nnc(Sc3nnc(-c4ccc(-n5c(C)nc6ccccc6c5=O)cc4)n3-c3ccccc3)n2-c2ccccc2)cc1
inactive: [1] 16.6% | [2] -3.35% | [3] 8.2% | [4] -17.6% | [5] 11.3% | [6] 30.1%

C[Si](C)(CCCNCCN)O[Si](C)(C)CCCNCCN
inactive: [1] -7.3% | [2] -24.1% | [3] 5.65% | [4] -2.1% | [5] 9.2% | [6] 9.95%

COc1ccc2c(c1)C(=O)C1CC(=O)CCC21 (stereo not drawn)
inactive: [1] -6.45% | [2] -10.4% | [3] -8.9% | [4] -21.8% | [5] -30.6% | [6] -8.9%

Cc1cccc(C)c1NC(=O)C(=O)C(C(=O)c1ccccc1-c1ccccc1)C1OC(=O)c2ccccc21 (stereo not drawn)
inactive: [1] 26.6% | [2] 15.4% | [3] 12.2% | [4] -29.6% | [5] 2.2% | [6] 23.6%

C=CCON(C)c1ccc([N+](=O)[O-])cc1[N+](=O)[O-]
inactive: [1] 15.3% | [2] -0.9% | [3] 16.1% | [4] -43.9% | [5] -1.05% | [6] 13.8%

Cc1ccc2c(c1)CN(C)c1ccc(C)cc1CN2C
inactive: [1] 17.4% | [2] -11.8% | [3] 22.9% | [4] 21.8% | [5] 9.65% | [6] 31.1%

OC(CN(C1CCCCC1)C1CCCCC1)c1ccnc2c(Cl)cc(Cl)cc12 (stereo not drawn)
inactive: [1] -21.8% | [2] -1% | [3] 7.3% | [4] 0.6% | [5] -6.3% | [6] 18.4%

O=C(CCCCCCCCC(=O)OCc1ccccc1)OCc1ccccc1
inactive: [1] 19.2% | [2] 2.55% | [3] 3.85% | [4] -24.2% | [5] 11.2% | [6] 41%

C#CCNC(=O)ON1C(=O)CCC1=O
inactive: [1] -5.25% | [2] -8.4% | [3] -25.7% | [4] -12.4% | [5] -16.9% | [6] -28.9%

Cn1c(=O)c2c(nc(CCCCCCCCc3nc4c(c(=O)n(C)c(=O)n4C)n3C)n2C)n(C)c1=O
inactive: [1] -7.5% | [2] 19.9% | [3] -24.8% | [4] -45% | [5] -14.8% | [6] -14.7%

COCNC(=O)NCC(F)(F)C(F)(F)C(F)(F)C(F)(F)C(F)(F)C(F)(F)C(F)(F)F
inactive: [1] -9.9% | [2] 7.6% | [3] -1.2% | [4] 15.9% | [5] -5.7% | [6] 28.5%
